We go through 2 compounds from PubChem BioAssay AID504929 (The Scripps Research Institute Molecular Screening Center, 2011).

The source made the active and inactive calls. The rule behind the calls is not given here.

The test is described as follows: AlphaScreen signal with amyloid beta 1-40, late-stage follow-up, counter-screen for Wee1 degradation inhibitor project, biochemical, amplified proximity luminescence (AID 504929). Conditions: Abeta1-40 counterscreen, concentration not given here. (In Alpha technology, singlet oxygen from a donor bead excites a nearby acceptor bead.)

Regarding `c1ccc2[nH]c(CNc3nc(N4CCOCC4)nc4c3ncn4-c3ccsc3)nc2c1`, the signal is 75% (active).
Under `O=[N+]([O-])c1cccc2[nH]c(CNc3nc(N4CCOCC4)nc4c3ncn4-c3ccsc3)nc12` stands 60% (active).
